This is part of a sample that, as a whole, favours compounds with a hit. Of some 83,000 tested, about 20% had one in any assay.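 Interpretation: 100, growth as untreated; towards 0, rising growth inhibition; 0, no net growth; 0 to -100, cell death. Compounds scoring below 10 were considered active.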 Unmarked numbers belong to inactive results. Activity calls are given as the source filed them.
The compounds below were run on K-562 leukemia (assay: NCI-60 one-dose screen, 48 h (100 = growth as untreated, 0 = no growth, -100 = all killed)). Conditions: 10 µM unless noted.
Compound `O=C(NNC(=O)c1ccc(-n2cc(-c3ccccc3)nn2)cc1)Nc1ccccc1` has a growth of 105%. `COc1ccc(-c2csc(N(C(=O)N3CCN(c4cc5c(cc4F)c(=O)c(C(=O)O)cn5C4CC4)CC3)c3ccccc3)n2)cc1` was tested, and the growth was 14%. `O=Nc1c(-c2c(O)[nH]c3ncccc23)[nH]c2ccccc12` was tested, and the growth was 53.3%. Work on `CCN1CC(=O)N(/N=C2\C(=O)Nc3ccccc32)C1=S` yielded a growth of 106%. For `O=C1CC(N2C(=O)/C(=C/C(Cl)=C\c3ccc([N+](=O)[O-])cc3)SC2=S)C(=O)N1c1ccc(Cl)cc1` (stereo not given), the growth was 6.26% (active). `CN(C)C1CCN(Cc2ccc(NC(=O)c3cncc(C#Cc4cnc(N)c5ncccc45)c3)cc2C(F)(F)F)CC1` was tested, and the growth was 1.29% (active). For `Cn1cc(-c2nonc2-c2c[nH]c3ccc(Br)cc23)c2cc(Br)ccc21`, the growth was 7.65% (active). Work on `C[C@@H]1CCC[C@H]1CC(N)C(=O)O` (stereo not given in full) yielded a growth of 99%. `S=C(Nc1ccc(-c2nc(N3CCOCC3)c3cccn3n2)cc1)Nc1cccnc1` gave a growth of 26.2%. `O=C(CN1C(=O)CCC1=O)Nc1ncc(Cc2ccc(F)cc2)s1` was tested, and the growth was 98.5%. `CN1CCN(C(=O)OCc2ccc3c(Cl)cc(Cl)c(O)c3n2)CC1` gave a growth of 18.1%. With `O=C(O)[C@@H]1c2ccccc2-c2ccccc2[C@H]1C(=O)O` the growth was 98%. Compound `Clc1ccc(Sc2cnc(-c3ccccc3)o2)cc1` has a growth of 98.2%. In the case of `C=C(C)[C@@H]1CC[C@]2(C(=O)NCC#CCN3CCN(C)CC3)CC[C@]3(C)[C@H](CC[C@@H]4[C@@](C)(CCC#N)[C@H](C(=C)C)CC[C@]43C)[C@@H]12`, the growth is reported as 2.05% (active). `Cc1ccc(/C=N/Nc2nc(Nc3ccccc3)nc(-n3nc(C)cc3C)n2)cc1` gave a growth of 37.1%. `COc1ccc(/C(C)=C(/c2ccc(OCCCN(C)C)cc2)c2ccc(OC(=O)Cc3ccccc3)cc2)cc1` gave a growth of 11.9%. `CCOC(=O)C1=C(NC)OCC1=O` gave a growth of 99%. Compound `C#CCOc1ccc2ncnc(Nc3cccc(NC(=O)C=C)c3)c2c1` has a growth of 70.6%. In the case of `COc1cc(-n2cc(-c3cc(O)c(C/C=C(\C)CCC=C(C)C)c(O)c3)nn2)cc2c1O[C@]1(C)CC[C@@H](O)C(C)(C)[C@H]1C2`, the growth is reported as 3.36% (active). `N#C/C(=C\c1ccc(Br)cc1)n1nnc2ccc(F)cc21` was tested, and the growth was 3.46% (active). In the case of `CCN(CC)CCNC(=O)c1cn2ncnc(Oc3ccc(NC(=O)Nc4ccc(Cl)c(C(F)(F)F)c4)c(F)c3)c2c1C`, the growth is reported as -23% (active). Compound `Cc1nc(N2CCOCC2)sc1S(N)(=O)=O` has a growth of 110%. With `CC(=O)N(N=Nc1ccccc1)c1cccc2ccccc12` the growth was 89.5%. With `Cc1ccc(-c2nc(N3CCNCC3)c3oc(-c4ccccc4)nc3n2)cc1` the growth was -73.3% (active). Work on `Cc1cc2c(O)c(-c3cc(Cl)ccc3Cl)c3sc(=O)oc3c2cc1C` yielded a growth of 28.3%. `N=C(N)c1ccc(-c2ccc(-c3cc(Cl)cc(Cl)c3)o2)o1` was tested, and the growth was -59.7% (active). With `CC1=Nc2cnc(Nc3ccc(OCCN4CCCCC4)cc3)nc2Nc2ccccc21` the growth was 24.1%. Work on `Cc1cccnc1NC(=S)Nc1ncccc1C` yielded a growth of 65.3%. Compound `CN1C(=O)/C(=C/c2ccc(C(=O)Nc3ncc(Cc4ccc(Cl)cc4)s3)cc2)SC1=S` has a growth of 38.4%. `COc1ccc(-c2nnc3n(C)c(=O)c4ccccc4n23)cc1N` gave a growth of 12.1%. With `CC1=C(CCC(C)N(C)Cc2ccc(OCCCN3CCCC3)cc2)C(C)(C)CCC1` (stereo not given) the growth was -22.2% (active). Compound `CCCc1cc(NC)nc(S(=O)(=O)CC)n1` has a growth of 97.7%. In the case of `Cc1cccc(Cl)c1NC(=O)c1ccc2nc(NC(=O)NCCN(C)C)sc2c1`, the growth is reported as 14.7%. `O=c1oc2ccccc2cc1C1=NN=C(SCc2ccccc2)SC1` showed a growth of 91.4%. Compound `CC1(c2ccccc2O)NN=C(/N=C/c2cccc([N+](=O)[O-])c2)N1C(Cc1c[nH]c2ccccc12)C(=O)O` (stereo not given) has a growth of 89.8%. `CC(O)c1cnc(/C=C2\SC(=S)N(Cc3ccccc3)C2=O)s1` (stereo not given) gave a growth of 18%. Work on `Cc1ccc(CNc2ccc(Cl)cc2NCc2ccc(C)c(O)c2)cc1O` yielded a growth of 12.3%. `NC(=O)c1c(NC(=O)c2ccccc2)sc2c1CCC(=O)C2` was tested, and the growth was 5.24% (active). Work on `CCn1c(=S)sc2c(Nc3ccc(F)cc3)nc(-c3cccnc3)nc21` yielded a growth of 77.1%. `COc1cc(C(=O)n2nc(N3CCN(C)CC3)c3cc(N)ccc32)cc(OC)c1OC` was tested, and the growth was 10.4%.

Reference: PubChem BioAssay (NCI)
